A selection: hits, their analogues and other compounds. The true share with any hit is near 10%.
BAZ2B inh – blocks human BAZ2B | Q9UIF8 | AlphaScreen BAZ2B-H3K14Ac peptide displacement | Potency, µM (top dose mostly 114 µM), for the others: top-dose activity change, negative = inhibition, actives largely listed as inhibitors | actives 4.4% (n = 360,000) | AID 504333; note: % is set by controls: 0 for no effect and ±100 for the full control effect; nearly all actives have a fitted effect of over 60% in size
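In this displacement format the biotinylated H3(5-23) peptide acetylated at Lys14 serves as ligand at 50 nM, with BAZ2B at 50 nM in PBS pH 7.4 containing 0.01% Tween-20. Donor and acceptor beads are 10 ug/mL final.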
JMJD2A Tudor inh – JMJD2A Tudor domain (human) inhibition | AlphaScreen JMJD2A-Tudor / H3K4me3 peptide binding | actives 4.4% (n = 390,000) | O75164 | Potency, µM (top dose mostly 114 µM), inactives show top-dose activity change, negative = inhibition, usual class: inhibitors; note: % is set by controls: 0 for no effect and ±100 for the full control effect; nearly all actives have a fitted effect of over 50% in size
G9a block – inhibitors of human histone lysine methyltransferase G9a | G9a H3K9 monomethylation, AlphaScreen, 2 h | actives 8.8% (n = 350,000) | Q96KQ7 | Potency, µM (titrated, usually from 102 µM), for the others: at the highest dose activity, negative = inhibition, hits mostly inhibitors; note: % is set by controls: 0 for no effect and ±100 for the full control effect; nearly all actives have a fitted effect of over 75% in size
Target sequence (Q96KQ7 913-1193 limits assumed): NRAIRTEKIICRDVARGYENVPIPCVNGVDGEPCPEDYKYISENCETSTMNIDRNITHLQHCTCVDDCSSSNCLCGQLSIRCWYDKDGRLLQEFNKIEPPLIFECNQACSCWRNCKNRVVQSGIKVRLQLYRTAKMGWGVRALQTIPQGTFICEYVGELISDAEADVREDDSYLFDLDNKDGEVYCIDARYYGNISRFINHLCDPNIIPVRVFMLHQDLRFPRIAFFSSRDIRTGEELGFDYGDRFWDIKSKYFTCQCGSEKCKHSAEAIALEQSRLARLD
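Compounds were preincubated with 20 nM G9a for 15 min, after which biotinylated H3K9 peptide (500 nM) and SAM (20 uM) started a 2 h room-temperature reaction. Monomethylated product was quantified by antibody-based AlphaScreen chemiluminescence.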
GLS inh – blocks human kidney-isoform glutaminase activity. Potency, µM (series often up to 45.5 µM), without a hit: at the highest dose activity change, negative = inhibition, hits mostly inhibitors. GLS enzymatic activity, qHTS titration. actives 0.21% (n = 410,000); note: % is set by controls: 0 for no effect and ±100 for the full control effect
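hKGA in 45 mM KH2PO4 pH 8.2, 0.02% Tween-20 with pin-transferred compounds; 1 mM L-glutamine (stock) plus glutamate oxidase/HRP/Amplex Red coupling added. Fluorescence read initially and after 30 min at RT.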
HP1b binding inh – blocks HP1-beta chromodomain binding to methylated histone tails; P83916; AlphaScreen HP1-beta / biotin-H3K9me3 peptide binding; AID 540317; actives 0.56% (n = 390,000); Potency, µM (titrated, usually from 114 µM), for inactives: at the top dose activity change, negative = inhibition, most hits filed as inhibitors; note: nearly all actives have a fitted effect of over 70% in size
Target sequence (P83916 whole entry, looked up): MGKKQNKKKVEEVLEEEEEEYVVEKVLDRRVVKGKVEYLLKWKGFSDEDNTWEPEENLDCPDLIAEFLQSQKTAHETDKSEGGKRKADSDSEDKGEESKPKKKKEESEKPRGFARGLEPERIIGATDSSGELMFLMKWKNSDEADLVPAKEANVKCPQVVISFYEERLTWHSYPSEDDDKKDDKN
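Compound inhibition of the preformed complex between 50 nM HP1-beta and 50 nM biotinylated H3K9me3 peptide was read by AlphaScreen. Buffer was PBS pH 7.4 with 0.01% Tween-20. Incubations ran 30 min at room temperature, with 10 ug/mL donor/acceptor beads.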
An asterisk follows results filed as active; [ ] = dose if it differs, or a comment. Calls come from the whole dose curve; as a rule, active = well fitted curve in the direction sought with a large enough effect; inconclusive = small, poorly fitted or top-dose-only effect, or another doubt; inactive = no such curve, though single readings can be large; an effect the other way counts as inactive or inconclusive. Potency is the fitted concentration of half-maximal effect.

Screening O=c1cc[nH]c2c(Cl)cccc12 returned BAZ2B inh 21%, JMJD2A Tudor inh -6%, G9a block 22%[0.501 µM], GLS inh -7% and HP1b binding inh 34%.
Screening COCCNC(=O)C1(C)CCCN(Cc2cc3ccccc3o2)C1 (stereo not given) returned GLS inh -14%.
`CC(C)(C)c1ccc(C(=O)NC(=S)NCC2CCCO2)cc1` (stereo not given) gave BAZ2B inh -30%, JMJD2A Tudor inh -15%, G9a block 40µM*, GLS inh 4% and HP1b binding inh 18%.
Screening CCc1ccc(NC(=O)CN2CCN(C3CCCCC3)C(=O)C2=O)cc1 returned BAZ2B inh -17%, JMJD2A Tudor inh -8%, G9a block 0%[12.7 µM], GLS inh -5% and HP1b binding inh 17%.
`O=C(COc1cccc(C(F)(F)F)c1)N1CCN(c2ccccc2O)CC1` gave BAZ2B inh inconclusive, JMJD2A Tudor inh -17%, G9a block -82%[59 µM], GLS inh 20% and HP1b binding inh 8%.
Screening CC1=CC(C)(C)N2C(=O)C3(C(C#N)=C(N)Oc4cc(C)oc(=O)c43)c3cccc1c32 (stereo not given) returned BAZ2B inh 2%, JMJD2A Tudor inh -17%, G9a block 3%[59 µM], GLS inh 8% and HP1b binding inh -9%.
Screening CCOC(=O)N1CCN(C(=O)CCCn2c(=S)[nH]c3ccc(Br)cc3c2=O)CC1 returned BAZ2B inh -9%, JMJD2A Tudor inh -13%, G9a block 10µM*, GLS inh 4% and HP1b binding inh 24%.
Screening CCOCCn1c(N2CCCC2)nc2c1c(=O)n(C)c(=O)n2C returned BAZ2B inh 4%, JMJD2A Tudor inh -8%, G9a block 71µM*, GLS inh -7% and HP1b binding inh 35%.
COc1ccc(NC(=O)CN2C(=O)NC3(CCCC3)C2=O)cc1S(=O)(=O)N1CCCCC1 was read as BAZ2B inh 6%, JMJD2A Tudor inh -13%, G9a block 8%[59 µM], GLS inh -1% and HP1b binding inh 20%.
CC1(C)Cc2cccc(Oc3cc(NN4CCCCC4)c([N+](=O)[O-])cc3[N+](=O)[O-])c2O1 was read as BAZ2B inh inconclusive, JMJD2A Tudor inh inconclusive, G9a block 35µM*, GLS inh -2% and HP1b binding inh -11%.
Screening CC1(C)CC(=O)C2=C(C1)OC(N)=C(C#N)C2c1cn(-c2ccccc2)nc1-c1ccccc1 (stereo not given) returned BAZ2B inh -8%, JMJD2A Tudor inh -17%, G9a block 2%[59 µM], GLS inh -1% and HP1b binding inh 15%.
Screening Cc1nn(C)cc1-c1n[nH]c(=S)n1-c1ccc(F)cc1 returned BAZ2B inh -20%, JMJD2A Tudor inh 5.6µM*, G9a block 10µM*, GLS inh -11% and HP1b binding inh 16%.
Screening Cc1ccc(NCc2cccnc2)cc1 returned BAZ2B inh inconclusive, JMJD2A Tudor inh 40µM*, G9a block 56µM*, GLS inh 8% and HP1b binding inh -6%.
CNC(=O)c1cccc(NC(=O)CCCNC(=O)c2ccc(Cl)cc2)c1 was read as BAZ2B inh 8%, JMJD2A Tudor inh -12%, G9a block inconclusive, GLS inh -4% and HP1b binding inh 36%.
CCC(=O)N1CCc2cc(S(=O)(=O)N3CCN(c4cc(Cl)ccc4C)CC3)ccc21 was read as BAZ2B inh -3%, JMJD2A Tudor inh -20%, G9a block -4%[0.501 µM], GLS inh -2% and HP1b binding inh 44%.
Screening CC(=O)/C(=N\Nc1ccc(C)cc1)Sc1nncn1C returned BAZ2B inh -5%, JMJD2A Tudor inh inconclusive, G9a block 8.9µM*, GLS inh 0% and HP1b binding inh 14%[57 µM].
CCCCNC(=O)c1sc(=S)n2c1[nH]c(=O)c1ccccc12 was read as BAZ2B inh 50µM*, JMJD2A Tudor inh 79µM*, G9a block inconclusive, GLS inh inconclusive and HP1b binding inh -32%.
Screening C[C@H](CO)N1C[C@H](C)[C@@H](CN(C)Cc2cccc(F)c2)Oc2cc(-c3cccc(C#N)c3)ccc2S1(=O)=O returned GLS inh -1%.
Screening c1coc(-c2ncc[nH]2)c1 returned BAZ2B inh inconclusive, JMJD2A Tudor inh -18%, G9a block inconclusive, GLS inh 6% and HP1b binding inh 12%.
Screening COc1ccc(CC(=O)NCC(c2cccs2)S(=O)(=O)c2ccc(Cl)cc2)cc1 (stereo not given) returned BAZ2B inh inconclusive, JMJD2A Tudor inh 18µM*, G9a block 8.9µM*, GLS inh inconclusive and HP1b binding inh 10µM*.
O=C(Nc1ccccc1C(=O)O)c1ccc(Cl)c(S(=O)(=O)N2CCOCC2)c1 was read as BAZ2B inh -2%, JMJD2A Tudor inh -1%, G9a block 4%[12.7 µM], GLS inh 20% and HP1b binding inh 23%.
`CC(C)Cc1nnc(NC(=O)CN2C(=O)NC3(CC(C)CC(C)(C)C3)C2=O)s1` (stereo not given) gave BAZ2B inh 2%, JMJD2A Tudor inh -11%, G9a block 45µM*, GLS inh 3% and HP1b binding inh 24%.
Screening Cc1cc(C)cc(NC(=O)/C=C/c2ccc([N+](=O)[O-])s2)c1 returned BAZ2B inh -20%, JMJD2A Tudor inh -24%, G9a block 18%[59 µM], GLS inh 13% and HP1b binding inh 0%.
`C=CCn1c(CNS(=O)(=O)c2ccc(Cl)cc2)n[nH]c1=S` gave BAZ2B inh -13%, JMJD2A Tudor inh 28µM*, G9a block 32µM*, GLS inh 5% and HP1b binding inh 28%.
`O=C(NC(=S)Nc1ccc(S(=O)(=O)Nc2ncccn2)cc1)c1ccc(Br)cc1` gave BAZ2B inh -7%, JMJD2A Tudor inh -33%, G9a block 50µM*, GLS inh -18% and HP1b binding inh inconclusive.
Screening CCOC(=O)c1c(NC(=O)Cn2cnc([N+](=O)[O-])n2)sc(C)c1C returned BAZ2B inh -2%, JMJD2A Tudor inh -1%, G9a block 28µM*, GLS inh 7% and HP1b binding inh -9%.
`CCOC(=O)c1nnc2ccnn2c1N` gave BAZ2B inh -3%, JMJD2A Tudor inh 89µM*, G9a block inconclusive, GLS inh -1% and HP1b binding inh 2%.
Screening Cc1cc(=O)[nH]c(SCC(=O)c2ccc(O)c(O)c2)n1 returned BAZ2B inh 56µM*, JMJD2A Tudor inh -8%, G9a block 7.9µM*, GLS inh 10% and HP1b binding inh 7%.
COc1cc(CN2CCCCCC2)cc(OC)c1OC was read as BAZ2B inh inconclusive, JMJD2A Tudor inh 5µM*, G9a block 32µM*, GLS inh 2% and HP1b binding inh inconclusive.
Screening OCc1ccc(N=Nc2ccccc2)cc1 returned JMJD2A Tudor inh -30%, GLS inh 0% and HP1b binding inh 1%.
For Cc1ccc2cc(CN(CC3CCCO3)C(=S)NCc3ccco3)c(=O)[nH]c2c1C (stereo not given) the results were BAZ2B inh inconclusive, JMJD2A Tudor inh inconclusive, G9a block 45µM*, GLS inh 6% and HP1b binding inh inconclusive.
`Cc1ccn(-c2ccc(NC(=O)c3cccs3)cc2)n1` gave BAZ2B inh 3%, JMJD2A Tudor inh -10%, G9a block 71µM*, GLS inh 8% and HP1b binding inh 7%.

Screening data: PubChem BioAssay, National Center for Advancing Translational Sciences (NCATS)
